Source: PubChem BioAssay (National Center for Advancing Translational Sciences (NCATS))
In the library only some 18% were active in any assay of this set; here they are far more common.
TDP1 cell CPT: DT40-hTDP1 cell growth loss with CPT | chicken DT40 Tdp1-/-;hTDP1 cells + 20 nM CPT, ATP luminescence, 48 h | Potency, µM (series often up to 46.2 µM), usual class: inhibitors | 420,000 tested, 12% active | AID 686979; also: nearly all actives have a fitted effect of over 55% in size
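Chicken DT40 Tdp1-/- cells stably complemented with human TDP1 were seeded at 400 cells/well in medium containing 20 nM camptothecin, exposed to pin-transferred compounds, and grown at 37 °C for at least 48 hr. Viability was read as ATP luminescence.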
TDP1 inh: TDP1 (human) enzyme inhibition; Q9NUW8; recombinant TDP1, AlphaScreen DNA substrate cleavage; Potency, µM (highest dose often 130 µM), usual class: inhibitors; 350,000 tested, 0.28% active; AID 485290; also: nearly all actives have a fitted effect of over 40% in size
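Recombinant E. coli-expressed Tdp1 (1 nM) preincubated with compound 15 min at RT, then 5'-biotin/3'-phosphotyrosine-FITC DNA substrate (15 nM) added for 5 min. AlphaScreen beads (10 ug/ml) added, 10 min RT; tyrosine-FITC cleavage read as signal loss.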
Six1-Eya2 inh: Six1/Eya2 interaction inhibition | activity change, % (test concentration not listed) | 360,000 tested, 0.56% active | AlphaScreen GST-Six1/His-Eya2 binding, biochemical; stronger effect = lower value; in the data active = activity change below about -65%; inconclusive = mostly about -30% to -63%
Target sequence (O00167 whole entry, looked up): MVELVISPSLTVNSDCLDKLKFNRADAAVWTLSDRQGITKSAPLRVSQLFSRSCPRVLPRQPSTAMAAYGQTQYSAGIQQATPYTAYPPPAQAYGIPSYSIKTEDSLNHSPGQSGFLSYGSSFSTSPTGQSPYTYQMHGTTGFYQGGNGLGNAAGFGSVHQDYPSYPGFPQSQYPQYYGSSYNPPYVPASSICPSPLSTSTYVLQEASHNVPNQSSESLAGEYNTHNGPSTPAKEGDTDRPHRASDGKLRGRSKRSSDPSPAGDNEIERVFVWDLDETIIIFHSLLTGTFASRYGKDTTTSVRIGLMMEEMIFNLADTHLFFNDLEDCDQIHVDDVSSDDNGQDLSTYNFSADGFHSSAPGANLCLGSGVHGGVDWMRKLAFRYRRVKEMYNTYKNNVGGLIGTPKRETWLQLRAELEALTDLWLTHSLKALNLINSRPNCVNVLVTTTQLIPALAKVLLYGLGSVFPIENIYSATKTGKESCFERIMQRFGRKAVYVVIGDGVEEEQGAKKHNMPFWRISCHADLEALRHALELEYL
Target sequence (Q15475 whole entry, looked up): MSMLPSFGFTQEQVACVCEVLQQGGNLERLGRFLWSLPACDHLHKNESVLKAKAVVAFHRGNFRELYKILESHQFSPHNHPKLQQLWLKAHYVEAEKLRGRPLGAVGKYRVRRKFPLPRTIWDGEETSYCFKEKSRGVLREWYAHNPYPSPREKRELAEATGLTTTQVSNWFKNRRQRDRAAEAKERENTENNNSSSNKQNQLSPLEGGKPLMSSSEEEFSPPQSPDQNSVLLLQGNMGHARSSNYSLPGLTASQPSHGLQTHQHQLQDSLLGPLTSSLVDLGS
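Six1/Eya2 binding was read as AlphaScreen signal after compounds were pinned into GST-Six1 plus His-tagged Eya2 (5X stock 250/500 nM) in pH 8.0 Tris/NaCl/TCEP buffer, beads added, then incubated 1 h, 37 C, dark.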
IL-1B inflam inh: inflammasome signaling inhibition, IL-1 beta readout; THP-1 LPS/ATP IL-1B secretion, AlphaLISA, 16 h; stronger effect = lower value; activity change, % at 57.5 µM; 360,000 tested, 4.7% active; AID 743279; in the data active = activity change below about -50%; inconclusive = mostly about -30% to -49%
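THP-1 cells pretreated 1 hr with compounds (up to 57.5 uM final), then stimulated with LPS (250 ng/mL final) plus ATP (1.25 mM final); secreted IL-1B measured by AlphaLISA after 16 hr, decreased signal indicating inhibition.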
CtBP-E1A inh: blocks the CtBP interaction with E1A; AlphaScreen GST-E1A/His-CtBP binding, 1536-well; stronger effect = lower value; activity change, % (test concentration not listed); 340,000 tested, 0.49% active; AID 651724; in the data active = activity change below about -65%; inconclusive = mostly about -30% to -63%
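Protein mix (5X: 125 nM each GST-E1A, His-CtBP) was incubated with pinned compound 2 h at 37 deg C in dark, in 50 mM Tris pH 8.0 buffer with 300 mM NaCl. Glutathione donor and nickel acceptor beads followed; AlphaScreen signal read after 1 h.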
DT40 TDP1 no CPT: qHTS for Inhibitors of human tyrosyl-DNA phosphodiesterase 1 (TDP1): qHTS in cells in absence of CPT; Potency, µM (titrated, usually from 46.2 µM), usual class: inhibitors; 420,000 tested, 15% active; DT40 Tdp1-/- hTDP1 cells, no CPT, ATP luminescence, 48 h; also: nearly all actives have a fitted effect of over 55% in size
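Readout: luminescence from CellTiter-Glo after 30 min in the dark at RT. Cells: DT40 Tdp1-/- with stable hTDP1, 400/well. Exposure: compounds alone, ≥48 hr, 37 °C.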
Numbers stand for hits; n = inactive; u = inconclusive; x = not tested or not shown; [ ] = dose if it differs, or a comment. Unless noted, calls follow the shape of the dose curve; as a rule, active = well fitted curve in the direction sought with a large enough effect; inconclusive = small, poorly fitted or top-dose-only effect, or another doubt; inactive = no such curve, though single readings can be large; an effect the other way counts as inactive or inconclusive.

SMILES	TDP1 cell CPT	TDP1 inh	Six1-Eya2 inh	IL-1B inflam inh	CtBP-E1A inh	DT40 TDP1 no CPT
O=C(/C=C/c1cccc([N+](=O)[O-])c1)c1cccs1	3.7µM	n	n	-88	n	2.3µM
C1=Nc2c(Nc3ccccc3)ncnc2Oc2ccccc21	9.2µM	n	n	n	n	10µM
O=C(NCCS(=O)(=O)N1CCN(c2ccc(F)cc2)CC1)C12CC3CC(CC(C3)C1)C2	18µM	x	n	n	n	16µM
Cc1ccc(C)c(CN2C(=O)c3ccccc3S(=O)(=O)c3ccc(C(=O)OCC4CCCO4)cc32)c1 (stereo not drawn)	u	n	x	x	x	u
COc1ccc2nc(NC(=O)c3cccs3)sc2c1	u	n	n	n	n	u
CCOc1cc(CNc2ccc3c(c2)OCCO3)cc(Br)c1OCC	2.6µM	n	-67	n	u	0.82µM
CCOC(=O)N1CCN(C(=O)c2cc(-c3ccncc3)nc3ccccc23)CC1	5.8µM	n	n	n	n	5.8µM
COc1ccccc1NS(=O)(=O)c1cccc(NC(=O)c2nn(C)c(=O)c3ccccc23)c1	u	n	n	n	n	23.1µM
Cc1ccc(NC(=O)CNc2cccc(S(=O)(=O)N3CCOCC3)c2)cc1F	u	n	n	n	n	u
CCCCCCCCCCn1cc(C(C)=O)c(=O)[nH]c1=O	n	n	n	n	n	n
CCOc1ccccc1NC(=O)CN1CCCCCC1	u	14µM	n	n	n	u
O=C1CCCC/C1=C/NCc1ccccc1	n	n	n	n	n	n
COc1ccccc1CNC(=O)C1(C)CCN1C(=O)C1(c2ccccc2)CC1 (stereo not drawn)	16µM	x	n	n	n	26µM
CN1CCc2c(c3cnc4cc(Cl)ccc4c3n2C)C1	u	n	x	x	x	u
O=C(O)c1ccc(CSc2nnnn2-c2ccc(F)cc2)cc1	n	x	n	n	n	n
COc1ccc(N2CCN(Cc3nc4c(c(=O)n(C)c(=O)n4C)n3Cc3ccccc3C)CC2)cc1	18.4µM	x	n	n	n	16.4µM
CCOC(=O)c1cc(NC(=O)c2ccc(OC)cc2)c(=O)oc1-c1ccccc1	n	n	n	n	n	n
COc1ccc(CC(=O)Nc2ccc(C(=O)NC(C)(C)C)cc2)cc1OC	n	n	n	n	n	n
CCc1nc(Sc2nnnn2-c2ccccc2)c2c3c(sc2n1)CCCC3	16µM	n	n	-81	n	18µM
CC(C)(C)C(=O)Nc1ccc2nc(SCC(=O)N3CCCC3)sc2c1	n	n	x	x	x	20.6µM
CCc1c(C)nc2ncnn2c1NCc1cccs1	u	n	n	n	n	26µM
CCSc1nc(N)nc2c1ncn2C1OC(CO)C(O)C1O (stereo not drawn)	n	x	n	n	n	n
NNC(=S)Nc1ccccc1Cl	u	n	n	n	n	7.3µM
Cc1nn(-c2ccccc2)c(C)c1/C=N/NC(=O)CSc1nnc(SCc2ccc(Cl)cc2)s1	u	n	n	n	n	14.6µM
CCOC(=O)c1c(NC(=O)C(F)(OC)C(F)(F)F)sc2c1CCN(C)C2 (stereo not drawn)	n	n	n	n	n	n
SMILES	TDP1 cell CPT	TDP1 inh	Six1-Eya2 inh	IL-1B inflam inh	CtBP-E1A inh	DT40 TDP1 no CPT
COCCn1c(C)cc(C(=O)CN2C(=O)C(=O)N(CCC3=CCCCC3)C2=O)c1C	n	x	n	n	n	u
Cc1cc(N2CCCCC2)nc(SCC(=O)c2ccccc2)n1	u	n	n	n	n	11.6µM
COc1ccc(NC(=O)NS(=O)(=O)c2ccc(C)cc2)cc1OC	n	n	n	n	x	n
CCC(C)Nc1nc2c(c(=O)n(C)c(=O)n2C)n1Cc1cccc(C)c1 (stereo not drawn)	n	n	n	n	n	n
O=C(CCSc1nc(-c2ccco2)cc(C(F)(F)F)n1)NCc1cccs1	16µM	n	n	n	n	u
C[C@@H]1CN([C@H](C)CO)C(=O)CCCn2cc(nn2)CO[C@H]1CN(C)C(=O)CCC(F)(F)F	n	x	n	n	n	n
COCCN(C(=O)c1ccc(-c2ccc([N+](=O)[O-])cc2)o1)c1c(N)n(CC(C)C)c(=O)[nH]c1=O	n	n	n	n	n	n
COc1ccc(CCNc2nc(-c3ccco3)cc(C(F)(F)F)n2)cc1OC	u	n	n	n	n	u
COCCN(C(=O)CNC(=O)c1ccco1)C(C(=O)NC1CCCC1)c1ccc(F)cc1 (stereo not drawn)	n	n[0.0935 µM]	n	n	n	n
